From PubChem BioAssay (NCI)
Compounds without any hit were thinned out: in the full panel of roughly 83,000, 20% have a hit.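 Single-concentration screen, 48 h exposure, 96-well plates. Endpoint: percent growth. Below 10 = active.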 The source made the active and inactive calls.

Each molecule was assayed on SK-MEL-2 melanoma (assay: NCI-60 one-dose screen, 48 h (100 = growth as untreated, 0 = no growth, -100 = all killed)). Details: 10 µM unless noted.

Compound	growth
CCCCCN(CCCCC)CC(O)c1cc(C)c2ccc3cc(C(C)C)ccc3c2c1 (stereo not drawn)	82.6% (inactive)
CN(Cc1ccccc1)c1nc(Cl)c(C2CC(c3ccccc3)=NN2c2ccccc2)s1 (stereo not drawn)	78.5% (inactive)
COC(=O)c1ccc(NC(=O)Nc2ccc(C(=O)OC)cc2)cc1	88% (inactive)
C=C1C(=O)O[C@H]2[C@H]1CC/C(COC(=O)NCc1ccc(Cn3c(=O)sn(-c4ccc(C#N)cc4)c3=O)cc1)=C\CC[C@@]1(C)O[C@@H]21	84.8% (inactive)
NS(=O)(=O)c1ccc(-c2cc(-c3nnc(SCC(=O)Nc4ccc(C(=O)/C=C/c5ccc(Cl)cc5)cc4)n3-c3ccccc3)c3ccccc3n2)cc1	105% (inactive)
CO[C@H](C(=O)[C@@H](O)[C@@H](C)O)[C@@H]1Cc2cc3cc(O[C@H]4C[C@@H](O[C@H]5C[C@@H](O)[C@H](O)C(C)O5)[C@H](O)C(C)(O)O4)cc(O)c3c(O)c2C(=O)[C@H]1O[C@H]1C[C@@H](O[C@H]2C[C@@H](O[C@H]3C[C@@H](OC)[C@H](O)C(C)O3)[C@@H](O)C(C)O2)[C@H](O)C(C)O1 (stereo partly drawn)	-54.9% (active)
COc1ccc(/C=C(/C(=O)n2cnnn2)c2cc(OC)c(OC)c(OC)c2)cc1	57.6% (inactive)
COc1cccc(/C=N/NC(=O)c2ccccc2N2CCCC2)c1O	-7.25% (active)
CN1CCN(c2ccc(NC(=O)c3cncnc3Nc3ccc(OCc4cccc(F)c4)c(Cl)c3)cc2)CC1	120% (inactive)
C=C1C(=O)O[C@H]2[C@H]1CC/C(CNC(=O)c1c[nH]c3ccc(F)cc13)=C\CC[C@@]1(C)O[C@@H]21	45.1% (inactive)
Cc1ncc(C(=O)Nc2ccc(CN3CCN(C)CC3)c(C(F)(F)F)c2)cc1C#Cc1cnc(N)c2ncccc12	-29.8% (active)
CCNC(=O)Oc1ccc(/C(=C(/CC)Cc2ccccc2)c2ccc(OCCN3CCCC3)cc2)cc1	108% (inactive)
CCOC(=O)c1ccccc1-c1c2ccc(=[N+](C)C)cc-2oc2cc(N(C)C)ccc12	4.77% (active)
O=C(Nc1ncc(Cc2ccccc2)s1)c1ccc2c(c1)OCCCO2	30.6% (inactive)
CCCCNc1cc(-c2cn[nH]c2-c2cc(C)cc(OC)c2)nc(-c2cccnc2)n1	115% (inactive)
C=C1CC[C@@H]2[C@](C)(COC(C)=O)[C@H](OC(C)=O)CC[C@@]2(C)[C@@H]1CC(Nc1ccc(S(=O)(=O)NC(C)=O)cc1)C1=CCOC1=O (stereo partly drawn)	-7.41% (active)
C/C=C(\C)C(=O)N[C@H]1C(O)C[C@]2(C)C3CC[C@@]4(C)C(CC[C@@H]4C(C)N(C)C)C3CCC2C1O (stereo partly drawn)	117% (inactive)

Compound	growth
O=C(O)COc1ccc(Cl)c(Cl)c1	118% (inactive)
NS(=O)(=O)c1ccc(C(=O)NN2C(=O)c3c(Br)c(Br)c(Br)c(Br)c3C2=O)cc1	99% (inactive)
CS(=O)(=O)c1ccc(NC(=O)c2ccccc2)nc1	109% (inactive)
FC(F)(F)Oc1cccc(-c2cnc3ccc(-c4ccncc4)nn23)c1	-21.7% (active)
Cc1ccc2c(-n3nc(C#N)c(C#N)c3N)cc(=O)[nH]c2c1	101% (inactive)
CCOC(=O)c1c(C)nc2c(c1N)CC(=O)N2Cc1ccc(OC)cc1	51.2% (inactive)
COc1cccc(CCNc2ncnc3c2ncn3Cc2nnc3c4ccccc4c(Cl)nn23)c1	20.2% (inactive)
C=C1C(=O)O[C@H]2[C@H]1CC/C(COC(=O)c1ccc(C(=O)O)s1)=C\CC[C@@]1(C)O[C@@H]21	49.5% (inactive)
O=S(=O)(Nc1cc(Sc2cccc3cccnc23)c(O)c2ccccc12)c1ccccc1	13.4% (inactive)
CCOC(=O)c1nn(CC(O)c2ccccc2)c(NC(=O)Nc2cccc(F)c2)c1C (stereo not drawn)	95% (inactive)
Cn1ccc(=O)nc1	12.7% (inactive)
CNCc1cccc2c1OCCOCCOCCNS(=O)(=O)c1ccc(cc1)-c1cnc(N)c(n1)C(=O)N2	30% (inactive)
C=C(C)[C@@H]1CC[C@]2(C(=O)N3CCN(C)CC3)CC[C@]3(C)[C@H](CC[C@@H]4[C@@]5(C)CC[C@H](OC(=O)c6ccccc6C(=O)O)C(C)(C)[C@@H]5CC[C@]43C)[C@@H]12	107% (inactive)
CCNc1ccc(-c2nc3ccccc3n3cccc23)cc1	87.9% (inactive)
CSc1nc(C)c([N+](=O)[O-])c(N)n1	109% (inactive)
O=c1cc(-c2ccccc2)[nH]c2ncc(-c3ccc(F)cc3)n12	74.2% (inactive)
